# Experimental data: PubChem BioAssay (NCATS)
# Results filed as inconclusive are left out. A call without a number means that no potency is given here. Values without a mark were called inactive. Calls of active or inactive are those of the source. The call rests on the fitted dose curve; in most records, active means well fitted inhibition curve with a large enough effect; inconclusive means small, poorly fitted or top-dose-only effect; inactive means flat fitted curve, though single readings scatter.
# Target: Phospholipid hydroperoxide glutathione peroxidase GPX4 (Homo sapiens) (UniProt P36969)
# Test: Primary qHTS Assay for Inhibitors of Recombinant Selenoprotein Glutathione Peroxidase 4 (GPX4) (AID 1845192); further: nearly all actives have a fitted effect of over 65% in size
# Conditions: recombinant GPX4, GR-coupled NADPH fluorescence, 15 min; series mostly up to 50 µM; activity change, negative = inhibition: at the top concentration
# Procedure, shortened: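 qHTS, GR-coupled: GPX4 200 nM + cpd 30 min RT → GSH 1 mM, NADPH 0.5 mM, GR 100 nM → CHP 0.5 mM start; fluor 340/450 at t0 and t15 min; no-enzyme wells as control.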
# Potency means the concentration at half of the fitted maximal effect.
# Phospholipid hydroperoxide glutathione peroxidase GPX4 (Homo sapiens), sequence (P36969 whole entry, looked up): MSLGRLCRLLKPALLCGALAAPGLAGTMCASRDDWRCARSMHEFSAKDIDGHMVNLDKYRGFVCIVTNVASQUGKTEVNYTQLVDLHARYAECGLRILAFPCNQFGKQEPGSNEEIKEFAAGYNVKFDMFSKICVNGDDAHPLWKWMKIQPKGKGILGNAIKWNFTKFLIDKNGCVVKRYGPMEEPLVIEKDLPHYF
SMILES,"activity change, negative = inhibition [%]",outcome,Potency
CC1c2ccccc2CN1NC(=O)c1ccc(Cl)c(S(N)(=O)=O)c1 (stereo not given),-14.9,,
CC[N+]1(CC)CCC(=C(c2ccccc2)c2ccccc2)C1C (stereo not given),,inactive,
C[C@H](CN1CCCC1)C(=O)c1ccc(C(F)(F)F)cc1,-3.13,,
CCCCCOc1ccc(C2SC(=O)NC2=O)cc1OCC (stereo not given),,,22.4 µM (active)
CO[C@]1(NC(=O)CSC(F)F)C(=O)N2C(C(=O)O)=C(CSc3nnnn3CCO)CO[C@H]21,,inactive,
CCCN(CCC)C(=O)C(CCC(=O)OCCCN1CCN(CCOC(=O)Cc2c(C)n(C(=O)c3ccc(Cl)cc3)c3ccc(OC)cc23)CC1)NC(=O)c1ccccc1 (stereo not given),-6.24,,
CCN(CC)CCOc1ccc(/C(=C(\Cl)c2ccccc2)c2ccccc2)cc1,,,inactive
COc1cc(C(=O)OC(COCCC(C)C)CN2CCOCC2)cc(OC)c1OC (stereo not given),-2.7,,
Cc1cccc(N(C)C(=S)Oc2ccc3c(c2)CCC3)c1,,inactive,
CC[C@@]1(O)C(=O)OCc2c1cc1n(c2=O)Cc2c-1nc1ccccc1c2/C=N/OC(C)(C)C,,,12.6 µM (active)
CO/N=C(/C(=O)N[C@@H]1C(=O)N2C(C(=O)O)=C(Cn3nnc(C)n3)CS[C@H]12)c1csc(N)n1,,inactive,
CC(=O)[C@H]1CC[C@H]2[C@@H]3C=CC4=CC(=O)CC[C@@]4(C)[C@@H]3CC[C@]12C,,,inactive
Cc1ccccc1C(=O)N1CC/C(=N\OS(=O)(=O)O)c2ccc(Cl)cc21,,inactive,
CN(C)C(=O)CNC(=O)Cc1ccccc1,,inactive,
COC(=O)C1=C(C)NC(COC(N)=O)=C(C(=O)OC(C)C)C1c1cccc(Cl)c1Cl (stereo not given),-16.3,,
